Assay [1] is described as follows: NCI Yeast Anticancer Drug Screen. Data for the rad50 strain (AID 155).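 Also: 0% = growth of vehicle-only cultures of the same strain.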 The note with it: S. cerevisiae rad50 strain growth inhibition, stronger effect = higher value. The procedure, abridged:
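Growth of the mutant yeast was measured after compound exposure and referenced to vehicle-treated cultures.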

A short description of assay [2]: NCI Yeast Anticancer Drug Screen. Data for the mec2-1 strain (AID 157). As to conditions: S. cerevisiae mec2-1 strain, stronger effect = higher value. The essentials:
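Strain: mec2-1 (DNA repair/cell cycle alteration). Compound exposure, then growth measured; inhibition expressed relative to vehicle.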

The nature of assay [3]: NCI Yeast Anticancer Drug Screen. Data for the sgs1 mgt1 strain (AID 161).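 Also: 0% = growth of cultures given vehicle only.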 As to conditions: S. cerevisiae sgs1 mgt1 strain, stronger effect = higher value. The essentials: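 Inhibition of yeast growth, normalised to vehicle-treated controls, is reported for a strain bearing genetic alterations in DNA damage repair.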
Assay [4] can be described thus: NCI Yeast Anticancer Drug Screen. Data for the bub3 strain (AID 167). The note with it: S. cerevisiae bub3 mutant strain, stronger effect = higher value. The procedure, abridged: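 Whole-cell yeast assay. The mutant strain was incubated with compounds, and growth inhibition was determined by comparison with vehicle-treated cells.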
Assay [5] in a line: NCI Yeast Anticancer Drug Screen. Data for the mlh1 rad18 strain (AID 175). The note with it: S. cerevisiae mlh1 rad18 strain growth inhibition, stronger effect = higher value. The procedure, abridged:
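Read-out is yeast growth inhibition, calculated against vehicle-only controls. The compound was applied to a strain engineered with DNA damage repair alterations.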

Assay [6] can be described thus: NCI Yeast Anticancer Drug Screen. Data for the cln2 rad14 strain (AID 165).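 Also: 0% = growth equal to vehicle treated cultures.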 As to conditions: S. cerevisiae cln2 rad14 strain, stronger effect = higher value. The essentials: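 Compounds are applied to the cln2 rad14 yeast strain, and growth is then compared with that of vehicle-treated cultures to give inhibition.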
The mark [7] stands for this setting: at 5.0 µM (retest, dose inferred, filed as 0.5).
Setting [8] is: at 50.0 µM (retest, dose inferred, filed as 5.0).

This is part of a sample that, as a whole, favours compounds with a hit. Of some 79,000 tested, about 15% had one in any assay. A number with no mark means an inactive call. Activity calls are given as the source filed them. Rule as the data show it: active = growth inhibition above about 70%; inactive = the rest.

For the molecule `CN(C)C(=[Se])[Se]C(=[Se])N(C)C`, the growth inhibition in assay [1] (setting [7]) is 95% (active); in assay [1] (setting [8]), 91% (active); in assay [1] (at 50.0 µM) it was 95.8% (active); in assay [2] (setting [7]), 96% (active); in assay [2] (setting [8]) it was 93% (active); in assay [2] (at 50.0 µM), 96% (active). In addition, the growth inhibition was 93% (active) in assay [3] (setting [7]); 92% (active) in assay [3] (setting [8]); 95.5% (active) in assay [3] (at 50.0 µM); 93% (active) in assay [4] (setting [7]); 92% (active) in assay [4] (setting [8]); 95.8% (active) in assay [4] (at 50.0 µM). Further, the growth inhibition in assay [5] (setting [7]) was 96% (active); in assay [5] (setting [8]), 91% (active); in assay [5] (at 50.0 µM), 96.3% (active).

Turning to `N=P(c1ccccc1)(c1ccccc1)c1ccccc1` (tested in a mixture with another compound), the growth inhibition in assay [1] (setting [7]) is 10%; in assay [1] (setting [8]), 32%; in assay [1] (at 50.0 µM), 62.2%; in assay [2] (setting [7]), 6%; in assay [2] (setting [8]), 25%; in assay [2] (at 50.0 µM), 17.3%. The growth inhibition in assay [3] (setting [7]) was 14%; in assay [3] (setting [8]) it was 32%; in assay [3] (at 50.0 µM), 44.1%; in assay [6] (setting [7]), -3%; in assay [6] (setting [8]) it was 10%; in assay [6] (at 50.0 µM), 25.4%. In addition, the growth inhibition in assay [4] (setting [7]) is -1%; in assay [4] (setting [8]), 29%; in assay [4] (at 50.0 µM), 19.1%; in assay [5] (setting [7]) it was 6%; in assay [5] (setting [8]), 27%; in assay [5] (at 50.0 µM), 59.9%.

Take `CC(CCS(C)(=O)=O)([N+](=O)[O-])[N+](=O)[O-]`: the growth inhibition in assay [2] (setting [7]) was 16%; in assay [2] (setting [8]), 99% (active); in assay [2] (at 50.0 µM), 55%; in assay [3] (setting [7]), 28%; in assay [3] (setting [8]), 99% (active); in assay [3] (at 50.0 µM), 52.6%. The growth inhibition in assay [6] (setting [7]) was 14%; in assay [6] (setting [8]), 99% (active); in assay [6] (at 50.0 µM), 56.4%; in assay [4] (setting [7]) it was 27%; in assay [4] (setting [8]), 99% (active); in assay [4] (at 50.0 µM) it was 99% (active). Also, the growth inhibition in assay [5] (setting [7]) is 24%; in assay [5] (setting [8]) it was 100% (active); in assay [5] (at 50.0 µM) it was 98.3% (active).

Regarding `Cc1cc(N(CCCl)CCCl)ccc1CN1CCCN(Cc2ccc(N(CCCl)CCCl)cc2C)C1c1ccc(N(CCCl)CCCl)cc1C`, the growth inhibition was 4% in assay [1] (setting [7]); 98% (active) in assay [1] (setting [8]); 98% (active) in assay [1] (at 50.0 µM); -2% in assay [2] (setting [7]); 99% (active) in assay [2] (setting [8]); 98% (active) in assay [2] (at 50.0 µM). Besides, the growth inhibition is 2% in assay [3] (setting [7]); 99% (active) in assay [3] (setting [8]); 98.8% (active) in assay [3] (at 50.0 µM); 7% in assay [4] (setting [7]); 99% (active) in assay [4] (setting [8]); 97.7% (active) in assay [4] (at 50.0 µM). Further, the growth inhibition was 21% in assay [5] (setting [7]), 98% (active) in assay [5] (setting [8]) and 98.6% (active) in assay [5] (at 50.0 µM).

On to `COc1cc(C(c2c(O)c3ccccc3oc2=O)c2c(O)c3ccccc3oc2=O)cc(OC)c1O`, for which the growth inhibition is 4% in assay [1] (setting [7]); 20% in assay [1] (setting [8]); 75% (active) in assay [1] (at 50.0 µM); -2% in assay [3] (setting [7]); 12% in assay [3] (setting [8]); 54.7% in assay [3] (at 50.0 µM). The growth inhibition in assay [6] (setting [7]) was 0%; in assay [6] (setting [8]), 0%; in assay [6] (at 50.0 µM) it was 70.8% (active); in assay [4] (setting [7]), -5%; in assay [4] (setting [8]), -10%; in assay [4] (at 50.0 µM), 50%. Moreover, the growth inhibition was -7% in assay [5] (setting [7]), 2% in assay [5] (setting [8]) and 90.6% (active) in assay [5] (at 50.0 µM).

On to `COc1ccccc1[As]=O` (stereo not drawn), for which the growth inhibition in assay [1] (setting [7]) was 1%; in assay [1] (setting [8]), 99% (active); in assay [1] (at 50.0 µM), 99.3% (active); in assay [2] (setting [7]) it was -12%; in assay [2] (setting [8]), 99% (active); in assay [2] (at 50.0 µM) it was 99.6% (active). In addition, the growth inhibition was 8% in assay [3] (setting [7]); 99% (active) in assay [3] (setting [8]); 99.5% (active) in assay [3] (at 50.0 µM); -14% in assay [6] (setting [7]); 99% (active) in assay [6] (setting [8]); 98.6% (active) in assay [6] (at 50.0 µM). In addition, the growth inhibition in assay [5] (setting [7]) was 25%; in assay [5] (setting [8]) it was 99% (active); in assay [5] (at 50.0 µM), 99.4% (active).

Regarding `CCCCC1C(=O)NC(=S)N(c2ccccc2)C1=O` (stereo not drawn), the growth inhibition is -4% in assay [1] (setting [7]); -1% in assay [1] (setting [8]); -1.75% in assay [1] (at 50.0 µM); -3% in assay [2] (setting [7]); 11% in assay [2] (setting [8]); -1.25% in assay [2] (at 50.0 µM). Further, the growth inhibition in assay [3] (setting [7]) is 3%; in assay [3] (setting [8]) it was 17%; in assay [3] (at 50.0 µM), 7.5%; in assay [4] (setting [7]) it was 0%; in assay [4] (setting [8]) it was 4%; in assay [4] (at 50.0 µM), 11.1%. In addition, the growth inhibition in assay [5] (setting [7]) was -9%; in assay [5] (setting [8]), 1%; in assay [5] (at 50.0 µM), 13.8%.

As for `O=C1CN2C(Cl)(Cl)C2(c2ccccc2)c2cc(Cl)ccc2N1CC1CC1` (stereo not drawn), the growth inhibition in assay [1] (setting [7]) was 54%; in assay [1] (setting [8]), 93% (active); in assay [1] (at 50.0 µM), 90.3% (active); in assay [3] (setting [7]), 27%; in assay [3] (setting [8]) it was 94% (active); in assay [3] (at 50.0 µM), 92.7% (active). The growth inhibition in assay [6] (setting [7]) was 18%; in assay [6] (setting [8]), 91% (active); in assay [6] (at 50.0 µM), 88.3% (active); in assay [4] (setting [7]) it was 39%; in assay [4] (setting [8]), 93% (active); in assay [4] (at 50.0 µM), 68.2%. Besides, the results for the growth inhibition in assay [5] (setting [7]), in assay [5] (setting [8]) and in assay [5] (at 50.0 µM) were 65%, 92% (active) and 87.3% (active), respectively.

`CCC(C)c1cc([N+](=O)[O-])cc([N+](=O)[O-])c1O` (stereo not drawn): the growth inhibition in assay [1] (setting [7]) was -137%; in assay [1] (setting [8]) it was 39%; in assay [1] (at 50.0 µM) it was 79% (active); in assay [2] (setting [7]) it was -31%; in assay [2] (setting [8]), 24%; in assay [2] (at 50.0 µM), 66.2%. Further, the growth inhibition is -50% in assay [3] (setting [7]); 60% in assay [3] (setting [8]); 86% (active) in assay [3] (at 50.0 µM); -58% in assay [4] (setting [7]); 19% in assay [4] (setting [8]); 80.1% (active) in assay [4] (at 50.0 µM). The values for the growth inhibition in assay [5] (setting [7]), in assay [5] (setting [8]) and in assay [5] (at 50.0 µM) were -123%, 40% and 85.5% (active), respectively.

(Values after PubChem BioAssay (NCI).)
